Inconclusive results are not listed. Active and inactive are the calls of the source. Rule for the calls, unless noted: active = hit-call score of the fitted dose curve at least 0.9, where 1 is the maximum; inconclusive = response in the unintended direction; inactive = score below 0.9.
Legend:
[1] = TOX21_p53_BLA_p2_viability: Viability Assessment in the Tox21 HCT-116 p53 Agonism Beta-lactamase Assay, Phase 2 (AID 2283591);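 note: compound exposure lasted 16 h at 37 °C; actives lower the ATP signal meaning cytotoxicity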
Method in brief: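 Cytotoxicity readout: CellTiter-Glo ATP luminescence, 30 min at room temperature, after the beta-lactamase read. Cells were HCT116 exposed 16 h at 37C to compounds pin-transferred at 217-fold dilution from DMSO stocks.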

[2] = target: Cellular tumor antigen p53 (Homo sapiens) (UniProt P04637); assay: TOX21_p53_BLA_p2_ratio: Tox21 HCT-116 p53 Agonism Beta-lactamase Assay, Ratio, Phase 2 (AID 2283592)
Method in brief: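 Ratio endpoint: beta-lactamase cleavage of CCF4-AM, blue (460 nm) over green (530 nm). HCT116 reporter line; 16 h treatment, 37C; substrate 2 h RT.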

[3] = TOX21_p53_BLA_p3_viability: Viability Assessment in the Tox21 HCT-116 p53 Agonism Beta-lactamase Assay, Phase 3 (AID 2283593);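 note: cells exposed to compound for 16 h before reading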
Method in brief: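 Cellular ATP was quantified by CellTiter-Glo luminescence, read after 30 min at room temperature. Beforehand, HCT116 cells (4000/well) received compound 5 h post-seeding, 217-fold diluted from DMSO, then incubated 16 h at 37C.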

[4] = target: Cellular tumor antigen p53 (Homo sapiens) (UniProt P04637); assay: TOX21_p53_BLA_p3_ratio: Tox21 HCT-116 p53 Agonism Beta-lactamase Assay, Ratio, Phase 3 (AID 2283596)
Method in brief: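 Cells were seeded at 4000/well, rested 5 h at 37C, then dosed with DMSO compound solutions (217-fold dilution) for 16 h. CCF4-AM substrate was loaded for 2 h at room temperature, and the 460/530 nm emission ratio was fitted for gain of signal versus DMSO.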

[5] = target: Cellular tumor antigen p53 (Homo sapiens) (UniProt P04637); assay: TOX21_p53_BLA_p5_ratio: Tox21 HCT-116 p53 Agonism Beta-lactamase Assay, Ratio, Phase 5 (AID 2283599)
Method in brief: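 Beta-lactamase reporter ratio (blue 460 nm over green 530 nm, 405 nm excitation) after 2 h CCF4-AM loading, in HCT-116 cells exposed 16 h at 37 C to compounds pinned at 217-fold dilution. Increases relative to DMSO baseline scored.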

[6] = TOX21_p53_BLA_p5_viability: Viability Assessment in the Tox21 HCT-116 p53 Agonism Beta-lactamase Assay, Phase 5 (AID 2283600)
Method in brief: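 Luciferase-coupled ATP quantitation of cells treated for 16 h (37C, 5% CO2) with test chemicals delivered in DMSO via a 217-fold dilution; 4000 cells/well; reagent incubated 30 min at room temperature before luminescence reading.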

[7] = target: Cellular tumor antigen p53 (Homo sapiens) (UniProt P04637); assay: TOX21_p53_BLA_p4_ratio: Tox21 HCT-116 p53 Agonism Beta-lactamase Assay, Ratio, Phase 4 (AID 2283601)
Method in brief: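 Signal is the blue/green (460nm/530nm) ratio of cleaved versus uncleaved CCF4-AM substrate, read after 2 h substrate loading. Cells were HCT116 carrying the p53-responsive beta-lactamase reporter, dosed 16 h at 37C, 5% CO2; CellTiter-Glo measured in parallel.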

[8] = TOX21_TR_RXR_BLA_Agonist_Followup_viability: Viability Assessment in the Tox21 Thyroid Hormone Receptor beta Retinoid X Receptor alpha (RXRa) Agonism Beta-lactamase (BLA) Follow-Up Assay (AID 2283970)
Method in brief: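 CellTiter-Glo ATP luciferase read-out of cell viability, multiplexed with the beta-lactamase reporter run. RXRa-bla HEK293T cells in charcoal-stripped serum medium were exposed 16 h at 37C; data fitted both directions relative to DMSO.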

[9] = tested on: Brachyury (BRA) Protein Expression, Deisenroth Lab, TBXT (gene 6862); assay: CCTE_Deisenroth_DEVTOX-GLR_legacy_Bra: (Legacy) CCTE's DevTox GLR-Endo Assay Evaluation of Brachyury (BRA) Protein Expression, Deisenroth Lab (AID 2284329; active = hit-call score of the fitted dose curve at least 0.9, where 1 is the maximum; inactive = score below 0.9)
Method in brief: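 Percent Bra-positive cells, scored by high-content imaging against a threshold of 5x BMAD over the undifferentiated control median, with the 0.2% DMSO median subtracted. RUES2-GLR cultures were dosed twice at 24 h intervals across a 48 h differentiation, at 1 nM–200 uM in ten steps, with n=4 replicates.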

[10] = tested on: SRY-box transcription factor 17 (SOX17) Protein Expression, Deisenroth Lab, SOX17 (gene 64321); assay: CCTE_Deisenroth_DEVTOX-GLR_legacy_Sox17: (Legacy) CCTE's DevTox GLR-Endo Assay Evaluation of SRY-box transcription factor 17 (SOX17) Protein Expression, Deisenroth Lab (AID 2284341; active = hit-call score of the fitted dose curve at least 0.9, where 1 is the maximum; inactive = score below 0.9); details: actives raise or lower the signal
Method in brief: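 Endoderm-differentiation readout in RUES2-GLR human pluripotent cells at 48 h, concentrations spanning 1 nM - 200 uM. Sox17-positive cells divided by total cell count; gain or loss relative to DMSO solvent control, n=4 experimental replicates.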

[11] = tested on: SRY-box transcription factor 2 (SOX2) Protein Expression, Deisenroth Lab, SOX2 (gene 6657); assay: CCTE_Deisenroth_DEVTOX-GLR_legacy_Sox2: (Legacy) CCTE's DevTox GLR-Endo Assay Evaluation of SRY-box transcription factor 2 (SOX2) Protein Expression, Deisenroth Lab (AID 2284346; active = hit-call score of the fitted dose curve at least 0.9, where 1 is the maximum; inactive = score below 0.9)
Method in brief: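 Percent Sox2-positive cells was scored by high-content imaging of 5 fields per well. Positivity cutoff was 5x BMAD over the directed endoderm control, and the DMSO median was subtracted. Cells were RUES2-GLR, dosed twice at 24-h intervals over 48 h of differentiation (1 nM-200 uM).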

[12] = tested on: SRY-box transcription factor 2 (SOX2) Protein Expression, Deisenroth Lab, SOX2 (gene 6657); assay: CCTE_Deisenroth_DEVTOX-GLR_Endo_SOX2: CCTE's DevTox GLR-Endo Assay Evaluation of SRY-box transcription factor 2 (SOX2) Protein Expression, Deisenroth Lab (AID 2284412)
Method in brief: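 Endpoint is percent SOX2-positive cells (SOX2+ count/total cells) minus 0.2% DMSO control, from high-content imaging of fixed, nuclear-stained RUES2-GLR cells. Dosing twice at 24 h intervals over 48 h differentiation, 1 nM–200 uM in 10 points.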

[13] = tested on: Brachyury (BRA) Protein Expression, TBXT (gene 6862); assay: CCTE_Deisenroth_DEVTOX-GLR_Endo_BRA: CCTE's DevTox GLR-Endo Assay Evaluation of Brachyury (BRA) Protein Expression, Deisenroth Lab (AID 2284417; active = hit-call score of the fitted dose curve at least 0.9, where 1 is the maximum; inactive = score below 0.9)
Method in brief: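 Read-out: BRA+ cell count divided by total cell count by high-content imaging (5 fields per well), expressed relative to 0.2% DMSO solvent control. RUES2-GLR cells dosed twice over a 48 h differentiation; concentrations 1 nM - 200 uM.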

[14] = CCTE_Deisenroth_DEVTOX-GLR_Endo_CellCount: Viability Assessment in CCTE's DevTox GLR-Endo Assay, Deisenroth Lab (AID 2284420; active = hit-call score of the fitted dose curve at least 0.9, where 1 is the maximum; inactive = score below 0.9)
Method in brief: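 RUES2-GLR human pluripotent cells seeded 24 h, then differentiated 48 h with two chemical exposures at 24 h intervals (10-point, 1 nM - 200 uM). Fixed, nuclear-stained, imaged; nuclei counts give % change in cell count versus 0.2% DMSO.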

[15] = tested on: SRY-box transcription factor 17 (SOX17) Protein Expression, Deisenroth Lab, SOX17 (gene 64321); assay: CCTE_Deisenroth_DEVTOX-GLR_Pluri_SOX17: CCTE's DevTox GLR-Pluri Assay Evaluation of SRY-box transcription factor 17 (SOX17) Protein Expression, Deisenroth Lab (AID 2284427)
Method in brief: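 RUES2-GLR human pluripotent cells were seeded 24 h, then differentiated 48 h in defined media with two chemical exposures 24 h apart (10-point series, 1 nM - 200 uM). Fixed, nuclear-stained cells were imaged; %SOX17+ cells minus 0.2% DMSO control reported.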

[16] = tested on: SRY-box transcription factor 2 (SOX2) Protein Expression, Deisenroth Lab, SOX2 (gene 6657); assay: CCTE_Deisenroth_DEVTOX-GLR_Pluri_SOX2: CCTE's DevTox GLR-Pluri Assay Evaluation of SRY-box transcription factor 2 (SOX2) Protein Expression, Deisenroth Lab (AID 2284428; active = hit-call score of the fitted dose curve at least 0.9, where 1 is the maximum; inactive = score below 0.9)
Method in brief: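 Human pluripotent RUES2-GLR cells were seeded 24 h, then differentiated 48 h in defined media with two chemical doses at 24-h intervals (10-point, 1 nM–200 uM). Nuclear-stained cells were imaged; SOX2+ cells/cell count gave percent change versus 0.2% DMSO control.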

[17] = tested on: Brachyury (BRA) Protein Expression, Deisenroth Lab, TBXT (gene 6862); assay: CCTE_Deisenroth_DEVTOX-GLR_Pluri_BRA: CCTE's DevTox GLR-Pluri Assay Evaluation of Brachyury (BRA) Protein Expression, Deisenroth Lab (AID 2284429)
Method in brief: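 Percent BRA+ cells (BRA+ count over total cells) by high-content imaging of fixed RUES2-GLR cultures, corrected by 0.2% DMSO control. Cells received two doses over 48-hour differentiation, 1 nM–200 uM, n=4 experiments.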

[18] = CCTE_Deisenroth_DEVTOX-GLR_Pluri_CellCount: Viability Assessment in CCTE's DevTox GLR-Pluri Assay Evaluation of Total Cell Counts, Deisenroth Lab (AID 2284430; active = hit-call score of the fitted dose curve at least 0.9, where 1 is the maximum; inactive = score below 0.9)
Method in brief: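 Cytotoxicity readout: fluorescent nuclei counts by high-content imaging, expressed as percent change relative to 0.2% DMSO. Human RUES2-GLR pluripotent line differentiated 48 h, dosed twice at 24-h intervals across 1 nM - 200 uM (10 points).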

Measured: AC50

Cellular tumor antigen p53 (Homo sapiens), sequence (P04637 whole entry, looked up): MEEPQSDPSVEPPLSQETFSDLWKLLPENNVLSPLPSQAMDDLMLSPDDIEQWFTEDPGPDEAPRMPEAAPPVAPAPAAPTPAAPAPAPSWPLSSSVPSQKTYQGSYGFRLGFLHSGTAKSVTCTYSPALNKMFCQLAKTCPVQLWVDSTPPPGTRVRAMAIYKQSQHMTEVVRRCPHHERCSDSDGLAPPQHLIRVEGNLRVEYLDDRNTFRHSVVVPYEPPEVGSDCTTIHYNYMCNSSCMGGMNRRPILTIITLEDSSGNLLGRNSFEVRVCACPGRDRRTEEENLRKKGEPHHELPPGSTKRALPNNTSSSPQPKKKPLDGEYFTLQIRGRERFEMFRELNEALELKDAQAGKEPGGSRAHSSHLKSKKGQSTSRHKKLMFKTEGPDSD

OC[C@@H](O)[C@@H](O[C@@H]1O[C@H](CO)[C@H](O)[C@H](O)[C@H]1O)[C@H](O)[C@@H](O)CO
inactive: [1] | [2] | [3] | [4] | [5] | [6] | [7]

NC(=O)[C@@H]1CCCN1C(=O)[C@H](Cc1cnc[nH]1)NC(=O)[C@@H]1CCC(=O)N1
inactive: [1] | [2] | [3] | [4] | [5] | [7]

CCOC(=O)Cn1cccc1-c1nc(-c2ccc(OC)cc2)c(-c2ccc(OC)cc2)s1
inactive: [1] | [2] | [3] | [5] | [6] | [7]
active: [4] 40.9 µM

CC1=C(C)C(=O)C(CCCCC#CCCCC#CCO)=C(C)C1=O
inactive: [1] | [2] | [3] | [4] | [5] | [7]

CC(=C\c1ccccc1)/C=C1/SC(=S)N(CC(=O)O)C1=O
inactive: [1] | [2] | [3] | [4] | [5] | [6] | [7]

C[C@H]1O[C@@H](n2cc(F)c(=O)[nH]c2=O)[C@H](O)[C@@H]1O
active: [1] 17.9 µM | [2] 23 µM | [3] 15.5 µM | [4] 20.7 µM | [5] 24.4 µM | [7] 27.5 µM
inactive: [6]

COc1ccc(-c2ccc3cc(C(=O)O)ccc3c2)cc1C12CC3CC(CC(C3)C1)C2
inactive: [1] | [2] | [6] | [7]
active: [3] 3.62 µM | [4] 2.12 µM | [5] 6.67 µM

C[C@H](NCCc1ccc(O)cc1)[C@H](O)c1ccc(O)cc1
inactive: [1] | [2] | [3] | [4] | [5] | [7]

FC(F)(F)C(F)(F)C(F)(F)C(F)(F)C(F)(F)C(F)(F)C(F)(F)C(F)(F)Br
inactive: [1] | [2] | [3] | [4] | [5] | [7]

NC[C@@H]1CC[C@@H](N)[C@@H](O[C@H]2[C@H](O)[C@@H](O[C@H]3O[C@H](CO)[C@@H](O)[C@H](N)[C@H]3O)[C@H](N)C[C@@H]2N)O1
inactive: [1] | [2] | [3] | [4] | [5] | [6] | [7]

Nc1ccc(S(=O)(=O)Nc2ccccn2)cc1
inactive: [1] | [2] | [3] | [4] | [5] | [7]

O=C1CCC(=O)N1CO
inactive: [1] | [2] | [3] | [4] | [5] | [7]

CC1=C(/C=C/C(C)=C/C=C/C(C)=C\C(=O)O)C(C)(C)CCC1
active: [3] 42.9 µM | [4] 87.3 µM | [9] 100 µM | [10] 0.159 µM | [11] 41.3 µM | [12] 69.5 µM | [13] 28 µM | [14] 10.7 µM | [15] 20.2 µM | [16] 1.78 µM | [17] 16.7 µM | [18] 19 µM
inactive: [1] | [2] | [5] | [6] | [7] | [8]

Reference: PubChem BioAssay (EPA / NIEHS)
